Assay outcomes from PubChem BioAssay.
Shown is part of a subset that was picked to be rich in hits.
12-LOX inh – ALOX12 (human) lipoxygenase inhibition; P18054; purified 12hLO, xylenol orange hydroperoxide absorbance; Potency, µM (series often up to 108 µM), inactives show at the highest dose activity change, negative = inhibition, hits mostly inhibitors; hit rate 1.1% among 580,000; AID 1671190; note: potency is the fitted concentration of half-maximal effect
Target sequence (P18054 whole entry, looked up): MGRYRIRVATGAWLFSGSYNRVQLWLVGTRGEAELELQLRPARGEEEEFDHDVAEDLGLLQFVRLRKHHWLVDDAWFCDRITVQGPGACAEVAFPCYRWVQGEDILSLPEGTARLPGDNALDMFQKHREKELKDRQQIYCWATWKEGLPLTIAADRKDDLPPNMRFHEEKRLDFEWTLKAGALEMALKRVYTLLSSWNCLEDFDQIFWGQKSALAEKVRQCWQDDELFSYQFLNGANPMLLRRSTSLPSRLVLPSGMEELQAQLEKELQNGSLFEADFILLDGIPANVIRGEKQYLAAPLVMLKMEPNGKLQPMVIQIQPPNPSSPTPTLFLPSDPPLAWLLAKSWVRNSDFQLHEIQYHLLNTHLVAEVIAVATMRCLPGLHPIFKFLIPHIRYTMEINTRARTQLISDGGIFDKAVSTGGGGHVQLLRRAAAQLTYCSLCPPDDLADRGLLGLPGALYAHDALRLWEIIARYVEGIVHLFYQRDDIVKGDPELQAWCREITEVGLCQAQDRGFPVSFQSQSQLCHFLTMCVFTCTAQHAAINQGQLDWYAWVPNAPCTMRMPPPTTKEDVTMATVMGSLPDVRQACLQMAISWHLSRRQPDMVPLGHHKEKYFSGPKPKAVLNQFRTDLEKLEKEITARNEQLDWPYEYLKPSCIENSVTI
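Purified human 12hLO (150 nM final) in 25 mM Hepes, 0.01% Triton X-100, pH 7.0 was preincubated 15 min at room temperature with compound. Then 40 uM arachidonic acid was added, 30 min. Hydroperoxide was read by Fe-XO absorbance ratio 573/405 nm.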
HT1080-NT tox – kills 2HG-producing HT-1080-NT fibrosarcoma cells; Potency, µM (titrated, usually from 46.1 µM), inactives show at the top dose activity, negative = less viability, actives largely listed as cytotoxic; HT-1080-NT fibrosarcoma viability, CellTiter-Glo ATP luminescence, 48 h; hit rate 1.6% among 360,000;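 note: NT is the 2HG producing partner of a matched IDH1 knockdown line; potency is the fitted concentration of half-maximal effect; 0% = DMSO-treated cells and -100% = media-only wells without cells; nearly all actives have a fitted effect of over 55% in size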
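750 cells/well, RPMI + 5% FBS; 2 h settle, compound pin-transfer, 48 h at 37 degrees C. CellTiter-Glo 10 min RT, luminescence. Normalized to DMSO and media-only wells.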
IL-1B inflam inh – blocks inflammasome-driven IL-1 beta release | THP-1 LPS/ATP IL-1B secretion, AlphaLISA, 16 h; stronger effect = lower value | activity change, % at 57.5 µM | hit rate 4.7% among 360,000 | AID 743279; in the data active = activity change below about -50%; inconclusive = mostly about -30% to -49%
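THP-1 cells pretreated 1 hr with compounds (up to 57.5 uM final), then stimulated with LPS (250 ng/mL final) plus ATP (1.25 mM final); secreted IL-1B measured by AlphaLISA after 16 hr, decreased signal indicating inhibition.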
DT40 TDP1 CPT – DT40-hTDP1 cell growth loss with CPT | chicken DT40 Tdp1-/-;hTDP1 cells + 20 nM CPT, ATP luminescence, 48 h | Potency, µM (doses to about 46.2 µM), inactives show at the highest dose activity change, negative = growth inhibition, hits mostly inhibitors | hit rate 12% among 420,000; note: potency is the fitted concentration of half-maximal effect; nearly all actives have a fitted effect of over 55% in size
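Chicken DT40 Tdp1-/- cells complemented with human TDP1, 400 cells/well, exposed to compounds plus 20 nM camptothecin for at least 48 h at 37 C; viability read as ATP content by CellTiter-Glo luminescence.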
DT40 TDP1 no CPT – qHTS for Inhibitors of human tyrosyl-DNA phosphodiesterase 1 (TDP1): qHTS in cells in absence of CPT | DT40 Tdp1-/- hTDP1 cells, no CPT, ATP luminescence, 48 h | Potency, µM (series often up to 46.2 µM), for inactives: top-dose activity change, negative = growth inhibition, hits mostly inhibitors | hit rate 15% among 420,000 | AID 686978, 2013; note: potency is the fitted concentration of half-maximal effect; nearly all actives have a fitted effect of over 55% in size
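Readout: luminescence from CellTiter-Glo after 30 min in the dark at RT. Cells: DT40 Tdp1-/- with stable hTDP1, 400/well. Exposure: compounds alone, ≥48 hr, 37 °C.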
HT1080 IDH1KD tx – HT-1080 IDH1 knockdown cell toxicity (counter line). HT-1080 IDH1 knockdown viability, ATP luminescence, 48 h. Potency, µM (titrated, usually from 46.1 µM), for inactives: at the top dose activity, negative = toxicity, hits mostly cytotoxic. hit rate 2% among 360,000. AID 686971;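 note: potency is the fitted concentration of half-maximal effect; 0% = DMSO wells and -100% = cell-free medium wells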
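Luminescent ATP read-out (CellTiter-Glo, 10 min at room temperature) after 48 h compound exposure at 37 °C gave viability of IDH1-knockdown HT-1080 cells. Activity was normalised to DMSO and cell-free wells, then fitted as concentration-response curves.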
Starred values were filed as active, the others as inactive; i = inactive; ? = inconclusive; . = not tested or not shown; [ ] = dose if it differs, or a comment. Unless noted, calls come from the whole dose curve; as a rule, active = well fitted curve in the direction sought with a large enough effect; inconclusive = small, poorly fitted or top-dose-only effect, or another doubt; inactive = no such curve, though single readings can be large; an effect the other way counts as inactive or inconclusive. Unless noted, % is set by controls: 0 for no effect and ±100 for the full control effect.

SMILES	12-LOX inh	HT1080-NT tox	IL-1B inflam inh	DT40 TDP1 CPT	DT40 TDP1 no CPT	HT1080 IDH1KD tx
CC(OC(=O)c1ccco1)C(=O)Nc1ccc(C(F)(F)F)cc1 (stereo not drawn)	2%	1%	-9	10µM*	26µM*	11%
COc1ccc(C)cc1NC(=O)c1ccc2c(=O)n3c(nc2c1)CCCCC3	-3%	5%	9	15µM*	?	?
CCc1nc2c(OCc3ccc(Cl)cc3)cccn2c1N(C=O)Cc1ccc(OC)cc1	-4%	?	0	21µM*	?	?
O=C1C(Cl)=C(NCCCO)C(=O)c2ccccc21	0%	?	57	23µM*	18µM*	?
Cc1ccc(/C(N)=N/OC(=O)N2CCOCC2)cc1	21%	?	-17	18µM*	?	18µM*
CCOC(=O)N1CCc2c(sc3nc(SC(C)C)n(N)c(=O)c23)C1	2%	-9%	-23	9.2µM*	23µM*	-17%
COc1ccc(C(=O)NCCNc2nc3c(C)cccc3cc2C#N)cc1OC	i	-8%	-27	-26%	-21%	-6%
COc1ccc(CN(C)C(=O)/C=C/c2ccc(S(=O)(=O)N3CCCCCC3)cc2)cc1	0%	-11%	?	?	23µM*	-7%
CNC(=O)c1ccc(-c2nc(CN3CCN(S(=O)(=O)c4ccccc4)CC3)c(C)o2)cc1	-23%	.	.	.	.	.
CCc1ccc(NC(=O)CC2C(=O)N(c3ccc(Cl)cc3)C(=O)N2Cc2ccco2)cc1 (stereo not drawn)	-74%	.	.	21µM*	?	.
COc1cccc(-c2cc(NC=O)c3ncc(-c4ccc(C(C)=O)cc4)n3c2)c1	-10%	18µM*	0	3.7µM*	2.3µM*	10µM*
COCCn1c(C)cc(C(=O)COC(=O)c2cccnc2SC)c1C	?	15%	7	?	16µM*	2%
C=Cc1ccc(CC2(C)C(=O)Nc3ccc(-c4cccnc4)cc32)cc1 (stereo not drawn)	?	?	60	?	4.6µM*	-20%
O=[N+]([O-])c1cc(S(=O)(=O)Oc2ccccc2)ccc1Cl	2%	15µM*	-101*	0.58µM*	0.58µM*	18µM*
Cn1c(-c2ccc(F)cc2)cnc1SCC(=O)N1CCCCC1	0%	15%	-6	-24%	-18%	9%
COc1cc(-c2nnc3sc(Cc4ccc(Cl)cc4)nn23)cc(OC)c1OC	?	.	-9	12µM*	9.2µM*	.
Cc1nc2cc(-c3ccccc3)nn2c(C)c1CCC(=O)NCc1ccco1	-23%	-1%	-3	-3%	-19%	-1%
CCCN1C=CC(=CC=C(C#N)C#N)C=C1	-1%	-2%	.	0%	-22%	2%
CN1/C(=C/C=C(C#N)C#N)C=Cc2ccccc21	1%	1%	20	-13%	-12%	5%
CCCN(CCC)C(=O)CSc1c2c(nc3ccc(Cl)cc13)CCCC2	0%	.	.	18µM*	?	.
O=C(CNC(=O)c1ccccc1Br)N/N=C/c1ccccc1O	?	?	132	?	23µM*	?
CCCCOc1ccc(C(=O)N2CCCCC2CCN2CCOCC2)cc1 (stereo not drawn)	-28%	.	.	?	?	.
CC(=O)Oc1cc(OC(C)=O)c2c(C)c(CC(=O)NCc3ccccc3)c(=O)oc2c1	-5%	.	.	.	.	.
CCOC(=O)C1=C(CSc2nc(-c3ccncc3)ccc2C#N)OC(N)=C(C#N)C1c1cccnc1 (stereo not drawn)	-10%	16%	?	-17%	?	8%
O=C1C2C3C=CC(CC3)C2C(=O)N1/N=C/c1ccc(O)c(O)c1 (stereo not drawn)	-28%	1%	29	-14%	?	-16%
SMILES	12-LOX inh	HT1080-NT tox	IL-1B inflam inh	DT40 TDP1 CPT	DT40 TDP1 no CPT	HT1080 IDH1KD tx
O=C(NCc1cccs1)c1cccc2c(-c3cccnc3)coc12	19%	-7%	?	?	-66%	-2%
C[C@@H](C(=O)NCc1c(F)cccc1Cl)N1C(=O)N2CCc3c([nH]c4ccccc34)[C@@]2(C)C1=O	16%	-8%	-12	18µM*	21µM*	-8%
CCOC(=O)c1ccc(N2C(=O)Cc3ccccc3C2=O)cc1	1%	17%	-11	?	?	9%
CCN(CC)CCCN(C(=O)c1ccccc1C)c1nc(-c2ccc(OC)cc2)cs1	?	-26%	-21	?	23µM*	-22%
COc1ccc(NC(=O)Nc2ccc(C)c(OCc3cc(=O)n4ccccc4n3)c2)cc1OC	5%	.	.	.	.	.
O=C1CCCN1CCCNC(=S)Nc1ccc(Nc2ccccc2)cc1	-7%	-5%	-16	-4%	-7%	-1%
CCOc1cc(=O)n2c(c1C(=O)Nc1ccc(C(N)=O)cc1)CCCC2	-2%	.	.	.	.	.
O=C1CC(SCc2nc3ccccc3[nH]2)C(=O)N1c1ccc(F)cc1 (stereo not drawn)	-18%	4%	17	?	18µM*	-1%
O=C(Cc1csc(Nc2nc(=S)[nH]c3ccccc23)n1)N1CCN(c2cccc(C(F)(F)F)c2)CC1	-2%	-10%	41	?	16µM*	-1%
O=C(c1ccccc1)N1CCC2(COc3ccncc3[S+](=O)([O-])N2)C1 (stereo not drawn)	6%[6.33 µM]	.	.	.	.	.
CN(C)C[C@H]1O[C@H](Cc2cc(-c3ccccc3)on2)CC[C@@H]1O	66%[176 µM]	.	.	.	.	.
Cn1nc(CN2CCN(c3ccncc3)CC2)c2c(Cl)cccc21	-10%	.	.	.	.	.
S=C(NCc1ccccc1)Nc1ccc(Cl)cc1	?	-4%	?	-29%	?	-10%
CSc1nc2nc3c(c(=O)n2[nH]1)CN(Cc1ccccc1)CC3	34%	-5%	0	26µM*	?	-12%
CCOC(=O)c1sc2nc(SCC(=O)N(CC)CC)n(CCCN3CCCC3=O)c(=O)c2c1C	17%	-2%	?	18µM*	-12%	-11%
NC(=O)c1cccc(-c2coc3c(C(=O)NC4CCCCC4)cccc23)c1	0%	?	-15	?	8.2µM*	?
Cc1ccccc1C(=O)N1CCN(c2ccc(NC(=O)c3cccc(OC(C)C)c3)cc2)CC1	0%	0%	-1	3.7µM*	3.3µM*	11%
